# Reference: ChEMBL document CHEMBL1201862, “PubChem BioAssay data set” (2004)
# Out of some 390,000 compounds screened, about 910 (0.23%) were called active. About 5% were inconclusive and are not listed. The calls are words filed in the database; no cut-off is given here. Shown is part of a subset that was picked to be rich in actives.
# Target: T1, Ubiquitin carboxyl-terminal hydrolase 1 (Homo sapiens) (UniProt O94782)
# T1 sequence (whole entry): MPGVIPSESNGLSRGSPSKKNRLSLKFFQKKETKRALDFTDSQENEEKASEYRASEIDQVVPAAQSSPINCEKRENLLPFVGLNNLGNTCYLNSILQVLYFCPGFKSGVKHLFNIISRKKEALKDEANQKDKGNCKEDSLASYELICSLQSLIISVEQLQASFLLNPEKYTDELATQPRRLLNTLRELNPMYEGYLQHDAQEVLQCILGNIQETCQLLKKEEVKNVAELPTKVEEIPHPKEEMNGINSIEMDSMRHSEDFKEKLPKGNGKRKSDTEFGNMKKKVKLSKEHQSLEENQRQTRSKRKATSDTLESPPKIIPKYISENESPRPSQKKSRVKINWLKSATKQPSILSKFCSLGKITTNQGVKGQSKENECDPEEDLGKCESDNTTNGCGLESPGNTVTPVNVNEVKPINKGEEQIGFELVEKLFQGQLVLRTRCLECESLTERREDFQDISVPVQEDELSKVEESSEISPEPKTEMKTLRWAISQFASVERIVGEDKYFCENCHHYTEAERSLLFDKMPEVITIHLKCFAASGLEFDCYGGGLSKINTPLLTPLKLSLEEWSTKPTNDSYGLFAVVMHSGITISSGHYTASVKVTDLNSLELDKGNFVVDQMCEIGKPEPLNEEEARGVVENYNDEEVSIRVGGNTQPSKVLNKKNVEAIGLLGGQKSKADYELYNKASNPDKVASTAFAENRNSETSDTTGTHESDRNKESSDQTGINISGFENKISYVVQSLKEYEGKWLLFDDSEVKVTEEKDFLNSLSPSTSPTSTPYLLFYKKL
# Test: Inhibitors of USP1/UAF1: Primary Screen.
# Type: functional
row,SMILES,Potency
1,CCOC(=O)C(C)C(C)=O (stereo unspecified),355 µM (active)
